The source of these data is PMC7826789 (International Journal of Molecular Sciences, 2021).

Some test systems named below: CDK3; CDK4-cyclinD1; CDK4-cyclinD3; CDK4; CDK5; CDK7; CDK8; CDK9; CDKL1; CDKL2.
Conditions in all cases: Compound Concentration (nM):1000
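Note: KINOMEscan scanMAX binding as percent activity remaining versus control; lower means stronger binding.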

On to `COc1ccc2cc(-c3c(-c4ccncc4)nc(-c4ccc(S(C)(=O)=O)cc4C)n3C)ccc2c1` [SB-633825], for which the “Percent Control” value is 100% in the experiment on CDK3; 68% with CDK4-cyclinD1; 90% with CDK4-cyclinD3; 91% in the experiment with CDK4; 95% with CDK5; 85% in the experiment with CDK7. Moreover, the “Percent Control” value in the experiment with CDK8 was 78%; in the experiment with CDK9 it was 74%; in the experiment with CDKL1, 87%; in the experiment on CDKL2 it was 100%.

Consider `C/C(Nc1ccc(S(N)(=O)=O)cc1)=C1/C(=O)Nc2ccccc21` [GW335962X], for which the “Percent Control” value is 100% in the experiment with CDK3; 29% with CDK4-cyclinD1; 64% with CDK4-cyclinD3; 100% in the experiment with CDK4; 100% in the experiment on CDK5; 74% with CDK7. Moreover, the “Percent Control” value was 78% with CDK8, 100% with CDK9, 85% in the experiment with CDKL1 and 82% in the experiment on CDKL2.

On to `Nc1ncnc2occ(-c3ccc(NC(=O)Nc4cc(C(F)(F)F)ccc4F)cc3)c12` [GW770249X], for which the “Percent Control” value in the experiment with CDK3 was 39%; with CDK4-cyclinD1, 96%; in the experiment with CDK4-cyclinD3 it was 100%; with CDK4, 100%; in the experiment with CDK5, 63%; with CDK7, 4.4%. The “Percent Control” value is 0% in the experiment on CDK8, 70% in the experiment on CDK9, 93% with CDKL1 and 31% with CDKL2.

For the molecule `COc1ccccc1-c1cc(/C=C2\C(=O)Nc3ncc(Br)cc32)cc(Br)c1O` [GW442130X], the “Percent Control” value in the experiment with CDK3 is 100%; in the experiment on CDK4-cyclinD1 it was 88%; with CDK4-cyclinD3 it was 95%; with CDK4, 100%; in the experiment with CDK5, 99%; in the experiment with CDK7, 89%. Also, the “Percent Control” value with CDK8 is 71%; with CDK9, 97%; with CDKL1, 100%; in the experiment on CDKL2 it was 96%.

In the case of `Cl.O=C(O[C@H]1CN[C@H](C#Cc2cc3ncnc(Nc4ccc5c(cnn5Cc5ccccc5)c4)c3s2)C1)N1CCOCC1` [GSK200398A], the “Percent Control” value was 100% in the experiment with CDK3; 68% in the experiment on CDK4-cyclinD1; 100% in the experiment on CDK4-cyclinD3; 100% with CDK4; 100% in the experiment on CDK5; 78% in the experiment with CDK7. The “Percent Control” value with CDK8 was 84%; in the experiment with CDK9, 87%; with CDKL1 it was 88%; in the experiment on CDKL2, 92%.

For the molecule `COc1cccc(-n2ncc3c(N/N=C/c4ccncc4)ncnc32)c1` [GW784752X], the “Percent Control” value in the experiment on CDK3 is 100%; in the experiment with CDK4-cyclinD1, 49%; in the experiment on CDK4-cyclinD3, 72%; with CDK4 it was 93%; with CDK5, 90%; in the experiment on CDK7, 8.1%. Moreover, the “Percent Control” value in the experiment on CDK8 was 100%; in the experiment on CDK9, 100%; with CDKL1 it was 51%; in the experiment with CDKL2 it was 46%.

On to `COc1ccc2[nH]c3c4[nH]c5ccc(OC)cc5c4c4c(c3c2c1)C(=O)NC4=O` [GW296115X], for which the “Percent Control” value with CDK3 was 100%; in the experiment with CDK4-cyclinD1, 82%; in the experiment with CDK4-cyclinD3 it was 74%; in the experiment on CDK4, 100%; in the experiment with CDK5, 75%; with CDK7, 56%. In addition, the “Percent Control” value is 87% in the experiment with CDK8, 58% in the experiment with CDK9, 75% with CDKL1 and 92% in the experiment on CDKL2.

For the molecule `O=C(Nc1n[nH]c2nc(-c3ccc(O)cc3)c(Br)cc12)C1CC1` [SB-725317], the “Percent Control” value with CDK3 is 16%; with CDK4-cyclinD1, 2.5%; in the experiment with CDK4-cyclinD3 it was 4.4%; in the experiment with CDK4, 100%; in the experiment on CDK5, 100%; in the experiment with CDK7, 19%. The “Percent Control” value in the experiment on CDK8 was 100%; in the experiment on CDK9 it was 95%; in the experiment on CDKL1, 98%; in the experiment with CDKL2, 60%.

For `Cc1cc(O)cc(C)c1/C=C/c1cncc(C(N)=O)c1` [GW435821X], the “Percent Control” value in the experiment on CDK3 was 100%; in the experiment with CDK4-cyclinD1, 97%; in the experiment on CDK4-cyclinD3, 100%; in the experiment on CDK4 it was 100%; in the experiment with CDK5, 100%; with CDK7 it was 100%. In addition, the “Percent Control” value with CDK8 was 72%; in the experiment on CDK9 it was 100%; in the experiment on CDKL1 it was 100%; with CDKL2, 100%.
